According to PubChem BioAssay:
Unmarked numbers belong to inactive results. The source made the active and inactive calls. Unless noted, no stated cut-off is given here; in the data, active means inhibition above about 30%; inactive means the rest.

Columns and labels:
[1] = target: Nuclear receptor coactivator 3 (Homo sapiens) (UniProt Q9Y6Q9); assay: NCOA3 GAL4-fusion reporter inhibition – cell-based, luminescence, quadruplicate, confirmation (AID 588792;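 active means mean inhibition over 43.08%, the solvent-only control mean plus 3 SD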;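 further: 0% = DMSO treated cells and 100% = gossypol at 36 µM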); settings: HEK293 GAL4-SRC3 luciferase reporter, at 3.6 µM, stronger effect = higher value
[2] = system: transactivating tegument protein VP16 (Human herpesvirus 1), Gal4-VP16 luciferase reporter; assay: repression of VP16-driven luciferase reporter – cell-based, luminescence, high throughput, counter-screen for SRC3 inhibitor project (AID 588794); settings: mammalian cells, at 3.6 µM, stronger effect = higher value
[3] = target: Nuclear receptor coactivator 1 (Homo sapiens) (UniProt Q15788); assay: NCOA1 GAL4-fusion reporter inhibition – cell-based, luminescence, quadruplicate, confirmation (AID 588820;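 active means mean inhibition above 46.68%, the untreated control wells mean plus 3 SD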;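 further: 0% = DMSO wells and 100% = gossypol 36 µM treated wells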); settings: HEK293 GAL4-SRC1 luciferase reporter, at 3.6 µM, stronger effect = higher value
[4] = repression of VP16-driven luciferase reporter – cell-based, luminescence, high throughput, counter-screen for SRC1 inhibitor project (AID 588824; in the data active means inhibition above about 25%); settings: cell-based VP16 transactivation luciferase luminescence; at 3.6 µM; stronger effect = higher value

Sequence of Nuclear receptor coactivator 3 (Homo sapiens) (Q9Y6Q9 whole entry, looked up, the tested form may be a part): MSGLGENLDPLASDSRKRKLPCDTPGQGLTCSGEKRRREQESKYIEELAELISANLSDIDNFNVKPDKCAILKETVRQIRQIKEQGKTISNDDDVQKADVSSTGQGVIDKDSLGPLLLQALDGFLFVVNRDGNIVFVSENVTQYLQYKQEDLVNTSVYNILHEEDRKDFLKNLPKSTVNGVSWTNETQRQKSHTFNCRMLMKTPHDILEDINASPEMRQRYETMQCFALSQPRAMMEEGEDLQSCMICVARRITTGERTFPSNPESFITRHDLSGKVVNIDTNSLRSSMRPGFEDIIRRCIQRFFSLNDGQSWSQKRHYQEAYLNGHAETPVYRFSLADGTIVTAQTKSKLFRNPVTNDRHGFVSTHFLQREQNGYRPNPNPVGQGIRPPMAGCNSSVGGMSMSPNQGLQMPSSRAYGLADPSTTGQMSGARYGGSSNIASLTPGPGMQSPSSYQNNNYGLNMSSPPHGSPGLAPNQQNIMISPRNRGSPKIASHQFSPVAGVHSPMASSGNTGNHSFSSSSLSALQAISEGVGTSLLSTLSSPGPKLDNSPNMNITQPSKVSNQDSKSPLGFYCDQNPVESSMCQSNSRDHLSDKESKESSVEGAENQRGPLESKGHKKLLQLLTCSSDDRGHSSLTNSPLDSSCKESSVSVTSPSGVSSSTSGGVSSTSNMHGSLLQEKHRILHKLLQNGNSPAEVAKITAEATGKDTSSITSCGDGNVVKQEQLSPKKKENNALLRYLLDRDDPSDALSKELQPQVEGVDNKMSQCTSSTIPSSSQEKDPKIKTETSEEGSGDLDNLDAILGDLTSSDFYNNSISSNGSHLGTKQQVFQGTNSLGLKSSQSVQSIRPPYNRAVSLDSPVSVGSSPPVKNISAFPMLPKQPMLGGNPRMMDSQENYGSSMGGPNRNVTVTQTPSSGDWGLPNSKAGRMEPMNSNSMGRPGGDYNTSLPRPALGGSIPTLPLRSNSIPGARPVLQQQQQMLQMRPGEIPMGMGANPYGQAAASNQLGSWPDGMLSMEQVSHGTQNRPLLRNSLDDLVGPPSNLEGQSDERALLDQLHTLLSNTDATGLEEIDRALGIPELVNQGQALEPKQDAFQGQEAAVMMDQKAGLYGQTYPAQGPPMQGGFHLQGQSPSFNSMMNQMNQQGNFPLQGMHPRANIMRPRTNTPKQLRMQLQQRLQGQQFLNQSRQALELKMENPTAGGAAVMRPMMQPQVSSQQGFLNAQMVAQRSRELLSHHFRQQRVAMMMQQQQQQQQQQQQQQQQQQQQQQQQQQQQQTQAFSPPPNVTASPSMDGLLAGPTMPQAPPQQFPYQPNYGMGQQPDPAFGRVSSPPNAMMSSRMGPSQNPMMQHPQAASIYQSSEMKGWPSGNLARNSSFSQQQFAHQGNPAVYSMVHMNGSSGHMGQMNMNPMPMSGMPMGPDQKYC
Sequence of Nuclear receptor coactivator 1 (Homo sapiens) (Q15788 whole entry, looked up, the tested form may be a part): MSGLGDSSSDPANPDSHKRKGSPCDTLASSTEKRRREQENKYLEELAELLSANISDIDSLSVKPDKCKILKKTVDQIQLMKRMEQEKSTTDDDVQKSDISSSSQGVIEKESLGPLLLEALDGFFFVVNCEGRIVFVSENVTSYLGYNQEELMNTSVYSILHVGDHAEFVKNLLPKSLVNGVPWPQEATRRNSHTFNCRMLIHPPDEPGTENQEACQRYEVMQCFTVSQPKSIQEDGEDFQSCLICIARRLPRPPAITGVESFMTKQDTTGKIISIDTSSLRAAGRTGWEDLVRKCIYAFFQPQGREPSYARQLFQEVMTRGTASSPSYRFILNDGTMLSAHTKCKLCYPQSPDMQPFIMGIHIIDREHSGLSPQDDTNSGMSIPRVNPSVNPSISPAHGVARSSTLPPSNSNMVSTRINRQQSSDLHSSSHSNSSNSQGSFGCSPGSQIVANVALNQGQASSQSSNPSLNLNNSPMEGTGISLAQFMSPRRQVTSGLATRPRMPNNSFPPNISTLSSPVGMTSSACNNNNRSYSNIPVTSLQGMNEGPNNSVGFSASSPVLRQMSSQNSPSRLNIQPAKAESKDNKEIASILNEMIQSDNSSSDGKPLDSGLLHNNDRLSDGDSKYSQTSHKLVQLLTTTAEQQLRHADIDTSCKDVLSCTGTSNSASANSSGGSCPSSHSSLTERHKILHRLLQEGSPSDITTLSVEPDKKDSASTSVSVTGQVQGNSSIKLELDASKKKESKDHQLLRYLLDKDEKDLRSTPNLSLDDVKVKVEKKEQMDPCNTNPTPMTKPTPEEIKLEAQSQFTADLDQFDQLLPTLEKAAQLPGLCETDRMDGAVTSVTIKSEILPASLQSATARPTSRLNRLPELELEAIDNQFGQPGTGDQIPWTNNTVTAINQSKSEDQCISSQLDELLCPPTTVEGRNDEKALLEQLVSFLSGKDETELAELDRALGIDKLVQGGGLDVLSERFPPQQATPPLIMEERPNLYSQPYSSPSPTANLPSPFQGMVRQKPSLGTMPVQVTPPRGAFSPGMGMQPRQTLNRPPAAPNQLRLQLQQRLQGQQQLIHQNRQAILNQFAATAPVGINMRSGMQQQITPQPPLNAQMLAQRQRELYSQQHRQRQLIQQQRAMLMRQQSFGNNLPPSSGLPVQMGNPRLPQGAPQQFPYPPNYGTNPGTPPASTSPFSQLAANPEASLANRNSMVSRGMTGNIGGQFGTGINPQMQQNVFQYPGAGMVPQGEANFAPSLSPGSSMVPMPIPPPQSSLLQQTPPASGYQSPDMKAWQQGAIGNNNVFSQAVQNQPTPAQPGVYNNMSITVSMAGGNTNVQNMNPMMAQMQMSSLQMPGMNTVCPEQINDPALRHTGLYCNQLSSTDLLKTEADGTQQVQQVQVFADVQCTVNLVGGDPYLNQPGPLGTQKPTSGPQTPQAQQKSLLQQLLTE

SMILES	inhibition [1]	inhibition [2]	inhibition [3] [%]	inhibition [4]
COc1ccc(C(CNC(=O)C(C)(C)Oc2ccc(Cl)cc2)N2CCCCC2)cc1 (stereo not drawn)	11.2%	2.63%		
O=C(NCc1cccs1)C1CCCN(C(=O)Nc2ccccc2)C1 (stereo not drawn)	17.7%	31.9% (active)		
COCC(C)NS(=O)(=O)c1ccc(C(=O)NC(Cc2ccccc2)c2ccccc2)cc1 (stereo not drawn)	17.7%	0.32%		
O=C(c1ccc(Cl)cc1)C(Cn1cncn1)C(Sc1ccccc1)c1ccccc1 (stereo not drawn)	14.8%	20.1%		
O=c1[nH]c(=O)n(C2CC(O)C(CO)O2)cc1I (stereo not drawn)	23.1%	11.8%		
COc1ccc(-n2nc(C(=O)NCC(=O)NCC3COc4ccccc4O3)c3ccccc3c2=O)cc1OC (stereo not drawn)	-4.76%	-7.63%		
CCc1ccc(NC(=O)c2cnc(N3CCN(c4ccccn4)CC3)c3ccccc23)cc1	18.1%	42% (active)		
COc1cccc2[nH]c(=O)c(-c3ccccc3)cc12	-103%	-36.1%		
Cc1nc(SCC(=O)NCc2ccc3c(c2)OCO3)c(C#N)c2c1CCCC2	-21.9%	-7.85%		
COc1cc(/C=C/c2cc(C(F)(F)F)[nH]c(=O)n2)cc(OC)c1OC	16.9%	40.6% (active)		
C/C(=N\NC(=O)c1cc(-c2cccnc2)nc2ccccc12)c1ccc(O)cc1O	48.4% (active)	29.9% (active)		
Cc1cc(C)nc(/N=C(\N)Nc2ccc(OCCC(C)C)cc2)n1	-1.86%	23.4%		
O=C(N/N=C/c1ccc(O)cc1O)c1ccc(NC(=O)C2CCCCC2)cc1	9.15%	10.4%		
OCC(O)C(O)C(O)C(O)C1NCCS1 (stereo not drawn)	-6.42%	-4.51%		
C=CC[C@@H](CC(=O)NCCO)C(=O)NC[C@H](OC(=O)[C@@H](CC=C)Cc1ccc(F)cc1)c1ccccc1	16.2%	2.08%		
COc1cc(NC(=O)C2CCN(S(=O)(=O)c3ccc(N4CCCC4=O)cc3)CC2)cc(OC)c1	7.83%	5.99%		
COc1ccc(N/N=C/c2c(C(=O)O)ccc3ccccc23)cc1	31.2%	36.5% (active)		
COc1ccc(CNS(=O)(=O)c2ccc3c(c2)N(C(C)=O)CC(C)S3)cc1 (stereo not drawn)	7.83%	11.6%		
COc1ccc(C(=O)Nc2ccc(N3CCN(C(=O)c4ccccc4C)CC3)cc2)cc1	28.4%	25.1%		
COc1cccc(/C=N/NC(=O)CNC(=O)C(c2ccccc2)c2ccccc2)c1O	17.2%	20.7%		
COc1ccc2c(c1)CCc1cnc(N)nc1-2	20%	10.4%		
CCN(CC)S(=O)(=O)c1cccc(NC(=O)Nc2cccc(C(F)(F)F)c2)c1	13.9%	18%		
CC(=O)N1CCc2cc(S(=O)(=O)NCCC(=O)NCCc3ccc(Cl)cc3)ccc21	-9.13%	1.52%		

SMILES	inhibition [1]	inhibition [2]	inhibition [3] [%]	inhibition [4]
CCN(CC)c1ccc(/C=N/NC(=O)c2ccc3nc[nH]c3c2)c(O)c1	51.3% (active)	50.6% (active)		
Cc1ccc(S(=O)(=O)N2CCOCC2)cc1C(=O)Nc1cc(S(=O)(=O)N2CCCCC2)ccc1O	-2.21%	-4.27%		
Cc1cc(Br)ccc1NC(=O)c1cnc(N2CCN(c3ccccn3)CC2)c2ccccc12	15.6%	15.2%		
CC(=O)Nc1ccc(OCC(O)Cn2c3ccccc3c3ccccc32)c(C)c1 (stereo not drawn)	-0.56%	-0.54%		
CCCCc1c(O)nc(SCC(=O)NCC2CCCO2)[nH]c1=O (stereo not drawn)	-3.37%	6.46%		
COc1ccc2[nH]c(C(=O)N/N=C/c3ccc(O)cc3O)cc2c1	54.5% (active)	45.9% (active)		
Cc1cc(C=C2C(=O)c3ccccc3C2=O)c(C)n1-c1cccc(C(=O)O)c1	23.3%	10.4%		
COc1cc2[nH]c3c(Cl)ncnc3c2cc1OC	32.2%	16.2%		
O=C1N=C(N2CCN(c3ccccc3)CC2)S/C1=C\c1cn[nH]c1-c1ccccc1	8.51%	2.8%		
COc1ccc(C(=O)Nc2c(-c3cccs3)c(=O)c3ccccc3n2C)cc1	-10.2%	7.07%		
CCN(CC)C(=O)c1[nH]cnc1C(=O)N[C@@H](CCCCNC(=O)OC(C)(C)C)C(=O)OC(C)(C)C	3.8%	-3.67%		
O=C(CCN1CCN(c2ccccc2)CC1)Nc1ccc(Cl)cc1	3.39%	1.2%		
Cc1ccc(C(=O)N(Cc2cccs2)C2CCS(=O)(=O)C2)cc1 (stereo not drawn)	-5.57%	0.26%		
O=C(CSc1nnc(COc2ccc(Cl)cc2)o1)N1CCOCC1	-3.82%	-7.96%		
COc1ccc(NC(=O)c2oc3ccc(S(=O)(=O)N4CCC5(CC4)OCCO5)cc3c2C)cc1	5.45%	8.97%		
CCCn1c(C)cc(C(=O)COc2ccc(C)nc2[N+](=O)[O-])c1C	11.3%	6.56%		
O=C(NNc1ccccc1)c1ccc(Cl)c(Cl)c1	19.8%	58.7% (active)		
Cc1c(P(=S)(c2ccccc2)c2ccccc2)[n+]2ccccc2n1CCc1ccccc1	25.9%	22%		
Nc1ccccc1-c1ccc([N+](=O)[O-])cc1	5.58%	33.1% (active)		
CC1CCCCC12NC(=O)N(CC(=O)N1CCN(Cc3ccc(C#N)cc3)CC1)C2=O (stereo not drawn)	-3.89%	6.63%		
Cc1cccc(NC(=O)c2cc(-c3ccccn3)nc3ccccc23)c1C	-9.5%	8.29%		
CCOC(=O)c1c(NC(=S)N2CCN(C)CC2)sc2c1CCN(C(=O)OCC)C2	35.5%	40.1% (active)		
Fc1ccccc1-c1csc(=Nc2cccnc2)n1CCCn1ccnc1	37.4%	25.1%		

SMILES	inhibition [1]	inhibition [2]	inhibition [3] [%]	inhibition [4]
Cc1ccc(-c2csc(NC(=O)c3cccc(C)c3)c2C(=O)O)cc1	-6.27%	0.42%		
CC(C)OC(=O)c1sc2nc(-c3ccccc3)ccc2c1N	23.7%	-2.61%		
CN1CCN(S(=O)(=O)c2ccc(Sc3nnnn3-c3ccccc3)c([N+](=O)[O-])c2)CC1	24.5%	2.52%		
O=C(CCl)Nc1cccc(-c2cnc3ccccc3n2)c1	33.5%	13.8%		
O=C(/C=C/c1ccc([N+](=O)[O-])cc1)c1ccccc(=O)c1O	33%	37.5% (active)		
Cc1cc[n+](C(C)C(=O)c2ccc(-c3ccccc3)cc2)cc1 (stereo not drawn)	8.52%	32% (active)		
COc1cc(NC(=O)c2cccs2)c(C(=O)OCC(=O)c2cc(C)n(-c3ccc(F)cc3)c2C)cc1OC	5.85%	2.26%		
O=C(NNc1ccc(O)cc1)c1ccc(Br)cc1	31.5%	63.4% (active)		
Cc1nnnn1/C(=C\c1ccccc1)C(=O)OCC(=O)Nc1cccc(S(=O)(=O)N(C)C)c1	-9.38%	13.2%		
COc1ccc2c(=O)c3c(=O)n(CCc4ccccc4)c(C(C)C)nc3oc2c1	4.29%	17.5%		
CCOc1ccc(N2C(=O)/C(=C/c3cc(OC)c(OC)c(OC)c3)N(CC(=O)OC)C2=S)cc1	18.9%	12.7%		
O=C(Nc1nc(-c2ccc3c(c2)OCCO3)cs1)c1ccc(S(=O)(=O)N2CCCCC2)cc1	-0.44%	32.6% (active)		
CC1CCC(C(C)C)C(OC(=O)Cn2c(-c3ccc(Br)cc3)[n+](C)c3ccccc32)C1 (stereo not drawn)	3.76%	35.8% (active)		
CCN(CC)c1ncnc2ccc(Br)cc12	48.3% (active)	31.9% (active)	45.9	36% (active)
COc1cccc(CN(C)C(=O)c2ccc(OCC(=O)Nc3cccc(C(F)(F)F)c3)c(OC)c2)c1	14.8%	34% (active)	6.82	35.6% (active)
CC(C)(C)OC(=O)NCC(=O)Oc1cc2oc(=O)cc(-c3ccccc3)c2cc1Cl	21.9%	15.7%	21.3	15.3%
CC(C)c1ccc(-c2csc3ncnc(N4CCN(C)CC4)c23)cc1	42.1%	35.5% (active)	42.8	32.9% (active)
O=C(Nc1c(-c2ccccc2)[nH][nH]c1=O)c1cccc(C(F)(F)F)c1	15.3%	6.35%	22	0.94%
Cc1ccc(S(=O)(=O)N2C[C@H]3C(=O)C[C@@H](c4ccccc4)N(S(=O)(=O)c4ccc(C)cc4)[C@H]3C[C@H]2c2ccccc2F)cc1	6.96%	2.52%		
COc1ccc(-c2ncncc2-c2ccccc2)c(O)c1	27%	17.1%	35	14.7%
O=c1[nH]c(=O)n(C2OC(CO)C(O)C2O)cc1F (stereo not drawn)	57.4% (active)	58.5% (active)	26.9	57.2% (active)
